Source: PubChem BioAssay (National Center for Advancing Translational Sciences (NCATS))
NPC1 prom act: activates the NPC1 promoter; Huh7 NPC1 promoter luciferase reporter, 24 h; Potency, µM (doses to about 9.22 µM), actives largely listed as activators; hit rate 2.4% among 320,000; further: nearly all actives have a fitted effect of over 60% in size
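Luciferase expression driven by the NPC1 promoter was measured in stably transfected Huh7 cells after a 24 h compound incubation, using a luciferase reagent and a luminescence read.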
ELG1 DNA repair: ELG1-dependent DNA repair inhibition. HEK293T ELG1-luciferase reporter, luminescence, 16 h; DNA damage induced by 5-fluorouridine. Potency, µM (top dose mostly 46.1 µM), hits mostly inhibitors. hit rate 2.3% among 330,000; further: nearly all actives have a fitted effect of over 55% in size
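Cells (2,000 per well) received 5-fluorouridine plus test compound or DMSO and were incubated 16 hr at 37 °C, 5% CO2. Luciferase activity was read by luminescence 30 min after ONE-Glo addition; signal suppression marked inhibition of damage-induced ELG1 function.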
FLuc modulator: firefly luciferase modulation, counter-screen for miR-21 project; purified FLuc, Km substrates, luminescence inhibition; AID 588342; hit rate 6.9% among 360,000; Potency, µM (highest dose often 57.5 µM), actives largely listed as inhibitors; P08659; further: nearly all actives have a fitted effect of over 55% in size
Target sequence (P08659 whole entry, looked up): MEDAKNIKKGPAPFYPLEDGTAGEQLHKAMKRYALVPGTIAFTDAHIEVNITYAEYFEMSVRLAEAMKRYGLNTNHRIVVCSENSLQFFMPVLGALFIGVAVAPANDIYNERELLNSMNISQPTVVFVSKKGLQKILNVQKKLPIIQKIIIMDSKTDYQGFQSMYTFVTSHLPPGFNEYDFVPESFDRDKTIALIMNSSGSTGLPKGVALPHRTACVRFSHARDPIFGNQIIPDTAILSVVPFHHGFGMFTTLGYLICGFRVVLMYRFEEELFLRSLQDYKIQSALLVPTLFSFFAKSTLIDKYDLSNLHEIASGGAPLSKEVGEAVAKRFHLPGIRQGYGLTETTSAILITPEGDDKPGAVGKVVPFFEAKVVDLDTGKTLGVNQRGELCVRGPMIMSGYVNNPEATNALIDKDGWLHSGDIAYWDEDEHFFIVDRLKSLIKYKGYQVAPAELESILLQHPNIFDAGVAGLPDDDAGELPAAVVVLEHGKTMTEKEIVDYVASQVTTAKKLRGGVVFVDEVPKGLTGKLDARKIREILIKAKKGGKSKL
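Purified P. pyralis luciferase, 10 nM final, with Km-level 10 uM D-luciferin and 10 uM ATP in 50 mM Tris acetate pH 7.5, 10 mM Mg acetate, 0.01% Tween-20, 0.05% BSA; 6-point qHTS titration about 60 µM downward; luminescence read.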
ELG1 genotox: inducers of genotoxicity in HEK293T ELG1-luciferase cells | HEK293T ELG1-luciferase reporter, luminescence, 16 h | Potency, µM (highest dose often 46 µM), actives largely listed as activators | hit rate 1.3% among 330,000 | AID 504466; further: nearly all actives have a fitted effect of over 60% in size
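HEK293T cells expressing luciferase-tagged ELG1 were treated with compound or DMSO for 16 hr at 37°C. Luciferase activity was then read after 30 min with ONE-Glo at room temperature; rising signal flags genetic stress.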
Rab9 prom act: activates the Rab9 promoter; Huh7 Rab9 promoter-luciferase reporter, luminescence, 24 h; Potency, µM (top dose mostly 9.22 µM), most hits filed as activators; hit rate 2.8% among 320,000; further: nearly all actives have a fitted effect of over 60% in size
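Rab9 promoter-driven luciferase in stably transfected Huh7 cells; 1500 cells/well rested 2 h, exposed to compound in DMSO for 24 h at 37 °C, 5% CO2. Luminescence read 10 min after adding luciferase reagent at ambient temperature.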
SMN2 splice up: increases expression of the SMN2 splice variant; HEK293 SMN2-luciferase splicing reporter, luminescence, 30-36 h; Potency, µM (highest dose often 46.1 µM), usual class: activators; hit rate 2.8% among 210,000; AID 1458; further: nearly all actives have a fitted effect of over 55% in size
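HEK293 cells carry an SMN2 […]–luciferase reporter in which exon 7 inclusion puts luciferase in frame. Cells were plated 10-12 h before compound addition, then incubated 30-36 h at 37C. ONE-Glo luminescence was read; sodium butyrate at 4.5 mM final served as control.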
Large screens that a line does not name were inactive. Rows were chosen to be rich in hits. Some 9.3% of all compounds tested hit in one or more screens of this group. The call rests on the fitted dose curve; in most records, active means well fitted curve in the direction sought with a large enough effect; inconclusive means small, poorly fitted or top-dose-only effect, or another doubt; inactive means no such curve, though single readings can be large; an effect the other way counts as inactive or inconclusive.

Cc1c(Br)c(C(=O)N2CCc3ccccc32)nn1C	ELG1 DNA repair inconclusive, FLuc modulator 21µM, ELG1 genotox inconclusive, Rab9 prom act inconclusive, SMN2 splice up inconclusive
COc1ccc(CNC(=O)C2CCN(Cc3nc(-c4ccc(OC)c(OC)c4)oc3C)CC2)cc1	none (no result: NPC1 prom act, ELG1 DNA repair, ELG1 genotox, Rab9 prom act)
COc1cccc(/C=N/Nc2ccccc2C(=O)O)c1O	NPC1 prom act 0.56µM, ELG1 DNA repair inconclusive, FLuc modulator 1.3µM, ELG1 genotox 4.1µM, Rab9 prom act 0.4µM (no result: SMN2 splice up)
OC(COc1ccc2cc(Br)ccc2c1)CN1CCCC1 (configuration not stated)	ELG1 DNA repair inconclusive, FLuc modulator 12µM, ELG1 genotox inconclusive
Cc1cc(C)c(NC(=O)CNC(=O)COC(=O)Cc2ccccc2C)c(C)c1	ELG1 DNA repair inconclusive (no result: SMN2 splice up)
CC(C)CCN(Cc1ccco1)C(=O)c1cc2c(Cl)nc3ccccc3c2s1	none (no result: NPC1 prom act, ELG1 DNA repair, ELG1 genotox, Rab9 prom act)
C/C(=C\C(=O)c1ccccc1)Nc1ccc(O)cc1	NPC1 prom act 2.51µM, ELG1 DNA repair inconclusive, FLuc modulator 4.78µM, ELG1 genotox 6.51µM, Rab9 prom act 3.55µM (no result: SMN2 splice up)
Cc1ccc(S(=O)(=O)Nc2cc3c(cc2NCc2ccccc2)n(C)c(=O)n3C)c(C)c1	FLuc modulator inconclusive, SMN2 splice up 10µM (no result: NPC1 prom act, ELG1 DNA repair, ELG1 genotox, Rab9 prom act)
CCOc1ccc2nc(SCC(=O)N(C)C3CCS(=O)(=O)C3)[nH]c2c1 (configuration not stated)	none (no result: SMN2 splice up)
O=C(Nc1nnc(S(=O)(=O)N2CCOCC2)s1)c1ccccc1	ELG1 DNA repair inconclusive, FLuc modulator inconclusive, Rab9 prom act inconclusive (no result: SMN2 splice up)
O=[N+]([O-])c1cc(-c2ccc(/C=N/c3nc4ccccn4c3-c3ccco3)o2)ccc1Cl	ELG1 DNA repair inconclusive, FLuc modulator inconclusive, ELG1 genotox inconclusive, Rab9 prom act inconclusive
COc1ccc(-c2ccc(CNCCCSc3nnnn3C)o2)cc1Cl	none (no result: NPC1 prom act, ELG1 DNA repair, ELG1 genotox, Rab9 prom act, SMN2 splice up)
Cc1cc(Cl)ccc1OCc1nnc(-c2ccccc2C)o1	NPC1 prom act inconclusive, ELG1 DNA repair inconclusive, FLuc modulator inconclusive, ELG1 genotox inconclusive, Rab9 prom act 3.98µM (no result: SMN2 splice up)
Cc1ccccc1-c1noc(-c2cc3ccccc3oc2=O)n1	FLuc modulator 1.9µM (no result: NPC1 prom act, ELG1 DNA repair, ELG1 genotox, Rab9 prom act, SMN2 splice up)
COc1ccc(CCNC(=O)c2oc3ccc(OC)cc3c2C)cc1	FLuc modulator inconclusive (no result: SMN2 splice up)
O=C(/C=C/NNC(=O)c1ccccc1O)c1ccccc1	FLuc modulator 19µM (no result: SMN2 splice up)
Cc1cc(C)c(C#N)c(SCC(=O)Nc2c(C)n(C)n(-c3ccccc3)c2=O)n1	none (no result: NPC1 prom act, FLuc modulator, Rab9 prom act, SMN2 splice up)
Cc1ccc(-n2c(C)cc(C(=O)CN3CCOCC3)c2C)cc1	ELG1 DNA repair inconclusive, FLuc modulator inconclusive, Rab9 prom act inconclusive
COc1cc(C(C)=O)ccc1COc1ccc(C(=O)OCC(N)=O)cc1OC	ELG1 DNA repair inconclusive, FLuc modulator 12µM
Cc1c(C(=O)Oc2cccc3ccccc23)cnn1-c1ccccc1	ELG1 DNA repair inconclusive, FLuc modulator 9.5µM, ELG1 genotox 8.9µM, Rab9 prom act inconclusive, SMN2 splice up inconclusive
O=C(c1ccco1)N1CCN(c2nc3ccsc3c(=O)s2)CC1	none
COc1cccc(/C=N/NC(=O)N/N=C/c2cccc(OC)c2O)c1O	ELG1 DNA repair inconclusive, FLuc modulator 4.26µM (no result: SMN2 splice up)
O=C(Sc1cccc2cccnc12)c1ccc(F)cc1	ELG1 DNA repair inconclusive, ELG1 genotox inconclusive
COc1ccc(-c2nc3ccccc3s2)cc1NC(=O)COc1cccc(C)c1	FLuc modulator inconclusive, SMN2 splice up 2.8µM (no result: NPC1 prom act, ELG1 DNA repair, ELG1 genotox, Rab9 prom act)
CC1CCN(C(=O)c2ccc3c(c2NCCO)C(=O)c2ccccc2C3=O)CC1	ELG1 DNA repair inconclusive
COc1ccc(-c2cn(CCC(=O)O)c(-c3ccncc3)n2)cc1	FLuc modulator inconclusive (no result: SMN2 splice up)
O=C(COC(=O)c1nc(Cl)ccc1Cl)NCc1cccs1	none (no result: SMN2 splice up)
COc1ccc(CCC(=O)OCC(=O)Nc2sccc2C#N)cc1	ELG1 DNA repair inconclusive (no result: NPC1 prom act, FLuc modulator, Rab9 prom act, SMN2 splice up)
O=C(COc1ccccc1Cl)Nc1cccc(S(=O)(=O)N2CCCC2)c1	ELG1 DNA repair inconclusive, FLuc modulator 19µM (no result: SMN2 splice up)
CC1CCc2nc(NC(=O)CN3CCN(Cc4ccc5c(c4)OCO5)CC3)sc2C1 (configuration not stated)	ELG1 DNA repair 11.6µM
COC(=O)c1ccc(-c2ccc(Cl)cc2)nc1C	NPC1 prom act 1.6µM, ELG1 DNA repair inconclusive, FLuc modulator 1.3µM, ELG1 genotox 8.2µM, Rab9 prom act 1.4µM, SMN2 splice up 5µM
CN(C)S(=O)(=O)N1CCN(CC(O)COc2ccc(-c3ccccc3)cc2)CC1 (configuration not stated)	ELG1 DNA repair 21µM (no result: SMN2 splice up)
COc1cc(OC)c(OC)cc1/C=N/NC(=O)c1ccc2nc[nH]c2c1	FLuc modulator 10.7µM (no result: SMN2 splice up)
CCOc1ccc(Cc2n[nH]c(=S)n2N)cc1	SMN2 splice up inconclusive
O=C(Nc1ccc2c(c1)oc1ccccc12)c1ccncc1	none
Cc1cc(C)nc(N/N=C/c2sccc2C)n1	ELG1 DNA repair inconclusive, FLuc modulator inconclusive, SMN2 splice up inconclusive
O=C1c2ccccc2C(=O)C1c1ccnc2ccccc12	NPC1 prom act 3.55µM, ELG1 DNA repair inconclusive, FLuc modulator 0.151µM, ELG1 genotox inconclusive, Rab9 prom act 0.631µM, SMN2 splice up 0.398µM
COc1ccc(Nc2nc(-c3cccc([N+](=O)[O-])c3)nc3ccccc23)cc1	ELG1 DNA repair 8.2µM
Cn1c2ccccc2c(=O)c2ccc(F)cc21	none (no result: SMN2 splice up)
